Source: PubChem (Broad Institute)
aSyn 5UTR act: Activators via SNCA 5'UTR binding, MLPCN; activity score, % (tested at 7.5 µM), hits read low; actives 7.1% (n = 300,000); alpha-synuclein 5'UTR reporter, activators screen; AID 1814; in the data active = activity score below about -60%
An asterisk follows results filed as active. The list is a sample of the results.

SMILES	aSyn 5UTR act
O=C1CN(C(=S)NC(=O)c2ccc(-c3ccccc3)cc2)CCN1	-79*
Oc1ccc(-c2csc(Nc3ncccn3)n2)cc1	-154*
O=C(Nc1cccc(-c2ccc(N3CCOCC3)nn2)c1)c1ccc(F)cc1F	-73*
O=C(Nc1ccc2[nH]ncc2c1)c1ccc(F)cc1	-90*
CCN(CC)CCN1C(=O)C(=O)/C(=C(/O)c2cnn(-c3ccccc3)c2C)C1c1ccc(C)o1 (stereo not drawn)	-77*
COc1cc(/C=N/Nc2nc3ccccc3o2)cc(OC)c1O	-86*
CCCc1ccc(C(=O)/C=C/N(C)C)cc1	-126*
N#C/C(=N\Nc1ccccc1F)C(=N)N1CCCCC1	-158*
Cn1cccc1/C=N/NC(=O)c1sc2ccccc2c1Cl	-80*
C=CCSc1nn2c(=O)c3ccccc3nc2s1	-119*
COc1ccc(-c2cc3ccccc3oc2=O)cc1NC(=O)c1ccc([N+](=O)[O-])o1	-240*
Cc1cc(N/N=C/c2ccccc2[N+](=O)[O-])nc(-n2nc(C)cc2C)n1	57
O=C(CSc1n[nH]c(-c2ccccn2)n1)Nc1ccc(Cl)cc1	74
COc1ccc(-c2cc(C(=O)NCC(C)C)no2)cc1	-99*
COc1c(O)ccc(/C=C(\C#N)c2nc3ccccc3[nH]2)c1[N+](=O)[O-]	-92*
Cc1ccc(C(=O)C(C(=O)/C=C/c2ccccc2)=C2SCCCS2)cc1	-102*
CCC(=O)NC(c1ccccc1OC)c1ccc2cccnc2c1O (stereo not drawn)	80
c1ccc(CN=C2NN=C(c3ccccc3)CS2)cc1	-182*
CCOC(=O)C1(Cc2ccccc2Cl)CCN(C(=O)CCn2ccnc2C)CC1	-81*
Cn1c(=O)c2nc(-c3ccc(Cl)cc3Cl)oc2c2ccccc21	-72*
CCOc1ccc(Nc2nc(-c3cccnc3)cs2)cc1	-223*
CC(C)(C)c1ccc(OCCCC(=O)Nc2ccc(S(N)(=O)=O)cc2)cc1	-146*
O=C(N/N=C/c1cccc([N+](=O)[O-])c1)c1c[nH]c2ccccc12	-124*
O=C(NCc1cccnc1)/C(=C/c1ccc(-c2ccc(Cl)cc2)o1)S(=O)(=O)c1ccccc1	-79*
Cc1cc2c(C)nc(N/N=C/c3ccc(F)cc3)nc2o1	-72*
SMILES	aSyn 5UTR act
Cc1cccc(C)c1OCC(=O)Nc1ccc2c(c1)OCCO2	-158*
Cc1c(C(=O)Nc2cccc([N+](=O)[O-])c2)csc1-c1ccccc1	-130*
COc1ccc(C(=O)NNC2=Nc3cccc4cccc2c34)cc1	58
Cc1nc2ccc(NC(=O)Cc3ccsc3)cc2s1	-108*
COc1cccc2cc(-c3cn4cccc(C)c4n3)c(=O)oc12	-154*
Cc1scc(C(=O)N/N=C/c2ccco2)c1C	-86*
O=C(NC1CCCCC1)Sc1ccc(Cl)cc1	-72*
c1ccc(Nc2cccc(Nc3ccccc3)c2)cc1	-86*
C/C(=N\Nc1nc(C)c(C)s1)c1ccc([N+](=O)[O-])cc1	-130*
N#CC(C#N)=Cc1c(N2CCN(c3ccccc3)CC2)nc2ccccn2c1=O	-72*
N/C(=N\OC(=O)COc1cc(Cl)c(Cl)cc1Cl)c1ccccn1	-150*
C=C1[C@@H](C)C2[C@H](Cc3ccccc3)NC(=O)[C@]23OC(=O)CC[C@H](O)CCC[C@H](C)C/C=C/[C@H]3[C@@H]1O (stereo partly drawn)	80
C=CCN1C(=O)/C(=C/c2ccc(N(C)C)cc2)S/C1=N\c1nnc(CC)s1	-65*
O=C(Oc1ccc(-c2cnc3ccccc3n2)cc1)c1cccc([N+](=O)[O-])c1	-183*
O=[N+]([O-])c1cccc(-c2ccc(SCc3ccccn3)nn2)c1	-97*
COc1ccc(C(=O)N/N=C/c2c[nH]c3ccccc23)cc1	-70*
Cc1ccc(NC2c3ncccc3C(=O)N2c2ccccc2C)cc1C (stereo not drawn)	-168*
CSc1ccccc1NC(=O)c1ccc(Br)o1	-78*
C=CCNc1sc(C(=O)c2ccccc2)c(N)c1C#N	58
O=C(NNc1c2ccccc2nc2ccccc12)c1ccccc1O	-93*
COc1cc(/C=C/c2noc(-c3ccccc3O)n2)cc(OC)c1OC	-146*
Cc1nc2cc(NC(=O)c3ccc(Br)s3)ccc2s1	-83*
CCc1c(C)nc2cc(-c3ccc(Cl)cc3)[nH]n2c1=O	-98*
Cc1ccc2c(c1)cc1c(=O)[nH]ncn12	-67*
O=C(CN1C(=O)S/C(=C\C=C\c2ccccc2)C1=O)N1CCOCC1	-126*
SMILES	aSyn 5UTR act
COc1ccc(C(=O)Nc2ccccc2C(=O)Nc2cccnc2)cc1	-80*
COCn1c(-c2ccc(OC)c(OC)c2)nc2ccccc21	-106*
Cc1c(C(=O)N/N=C/C(C)C)[nH]c2c([N+](=O)[O-])cccc12	68
COc1ccc(N2C(=O)CC(Sc3nc(C)cc(C)c3C#N)C2=O)cc1 (stereo not drawn)	-87*
CC(=O)c1c(C)[nH]c(C(=O)OCC(=O)N2CCc3ccccc32)c1C	-131*
Cc1nc(NC(=O)c2ccccc2)nc2cc3c(cc12)OCO3	-127*
CCOC(=O)c1cc(-c2ccc(OC)cc2)n[nH]1	-73*
Cc1cccc(-c2nnc(-c3ccccc3)o2)c1	-127*
COc1cc(O)cc(O)c1C(=O)/C=C/c1ccccc1	-140*
CCC(=O)Nc1cc(-c2cc3ccccc3oc2=O)ccc1OC	-98*
[O-]/[N+](=C\c1ccncc1)c1ccc(Br)cc1	-225*
Cc1ccc(-c2cc(-c3cccs3)[nH]n2)c(O)c1	-128*
CCOc1ccc(N2Nc3n[nH]c(N)c3N2)cc1	-65*
COCCn1c(C)cc(C(=O)COC(=O)c2ccc3ncsc3c2)c1C	-151*
CN(C)c1ccc(C(=S)NCc2ccco2)cc1	-69*
C=CCN(C(=O)CCc1ccccc1OC)c1nc(-c2ccc(S(C)(=O)=O)cc2)cs1	71
CC(=O)c1ccccc1NC(=O)c1ccc2c(c1)NC(=O)C(C)S2 (stereo not drawn)	-135*
O=c1cc2[nH]c3ccccc3c(=O)n2nc1-c1ccccc1	-125*
Cc1cc(-c2nc(-c3ccc(C(C)(C)C)cc3)no2)no1	-171*
C/C(=N\NC(=O)c1csc(C)c1C)c1ccc(C)s1	-93*
CC(=O)c1ccc(OCC(=O)c2cc(C)n(-c3ccc4c(c3)OCO4)c2C)cc1	-65*
CC(C)Sc1nc(N)nc(-c2cccs2)c1C#N	-146*
CC(C)(C)C(=O)O/N=C(\N)c1ccc(-c2csnn2)cc1	-131*
O=C(Nc1ccc(Nc2ccccc2)cc1)Nc1ccccc1Cl	-227*
Cc1cc(C)n(CC(=O)NC2CCCc3c2cnn3-c2ccc(C)c(C)c2)n1 (stereo not drawn)	-84*
SMILES	aSyn 5UTR act
CCN=C1NN=C(c2ccc(C)cc2)CS1	-128*
O=C(CCNC(=O)c1ccccc1Cl)Nc1nc2ccccc2s1	-83*
CSCc1nc2sc(C(=O)Nc3nc(C)cs3)c(C)c2c(=O)[nH]1	-92*
CCOc1ccc(N2Cc3ccccc3C2)cc1	-120*
CCN(Cc1ccc(OC)c(F)c1)C(=O)CCl	-74*
Cc1nc(N)sc1-c1csc(Nc2ccccn2)n1	-168*
CCCCOc1ccc(N(CC(=O)NCc2ccccc2)C(=O)c2csnn2)cc1	-69*
CCC(C)(C)c1ccc(Oc2ccc(N)cc2)cc1	127
Cc1nnc2n(c1=O)N=C(c1ccc(Cl)cc1)CS2	-93*
CC(C)CNC(=O)COC(=O)c1c2c(nc3ccccc13)/C(=C/c1cccs1)CC2	-110*
COc1ccc(-c2coc3cc4oc(=O)cc(-c5ccccc5)c4cc23)cc1F	113
CC1CCN(c2ccc(C(=O)NCCc3ccccc3)cn2)CC1	-105*
CC(=O)c1cccc(NC(=S)NC(=O)c2ccc(C)cc2)c1	-83*
O=C(c1ccncc1)N1N=C(c2ccc(Cl)cc2)CC1c1ccccc1O (stereo not drawn)	-128*
Cc1ccsc1C(=O)OCC(=O)NCCC1=CCCCC1	-81*
